Each structure is given as a SMILES string. Inconclusive results are not listed. Activity calls are given as the source filed them. How the source made its calls, unless noted: active means hit-call score of the fitted dose curve at least 0.9, where 1 is the maximum; inactive means score below 0.9.

The text below walks through data of PubChem BioAssay (EPA / NIEHS).

Test [1] addresses Retinoic acid receptor RXR-alpha (Homo sapiens) (UniProt P19793). Description: ATG_RXRa_TRANS: Attagene TRANS-FACTORIAL HepG2 Assay for human Retinoid X Receptor alpha (RXRa) (AID 2283012; active means hit-call score of the fitted dose curve at least 0.9, where 1 is the maximum). An outline of the steps:
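HepG2 cells transiently transfected with GAL4-UAS reporter units and chimeric RXRa-Gal4 protein, treated 24 h. Reporter mRNA measured by RT-PCR, fluorescent labelling, HpaI digestion and capillary electrophoresis. Induction fitted against DMSO.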

Test [2] concerns the target human Retinoid X Receptor beta (RXRb), RXRB (gene 6257) (UniProt P28702). The test is described as follows: ATG_RXRb_TRANS: Attagene TRANS-FACTORIAL HepG2 Assay for human Retinoid X Receptor beta (RXRb) (AID 2283013; active means hit-call score of the fitted dose curve at least 0.9, where 1 is the maximum). An outline of the steps: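 HepG2 cells were transiently transfected with multiplexed GAL4-UAS reporters and a chimeric RXRb-Gal4 construct, then exposed for 24 h. Reporter mRNA was quantified by RT-PCR, FAM labeling, HpaI digestion and capillary electrophoresis; gain of signal was scored against DMSO.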

Read-out in test [3]: E-selectin (Homo sapiens) (UniProt P16581)
The test is described as follows: BSK_3C_Eselectin: BioMAP Diversity Plus: 3C Assay for Eselectin Biomarker Activity (AID 2283015). Particulars: primary human endothelial cells (HUVEC); actives raise or lower the signal. The method in brief:
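ELISA read-out of E-selectin on endothelial monolayers after 24 h chemical treatment. Human umbilical vein primary cells served as the system, with DMSO defining baseline activity for bidirectional fitting.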

Read-out in test [4]: Interleukin-1 alpha (IL1a), IL1A (gene 3552)
The test is described as follows: BSK_BE3C_IL1a: BioMAP Diversity Plus: BE3C Assay for Interleukin-1 alpha (IL1a) Biomarker Activity (AID 2283016). Particulars: primary human bronchial epithelial cells; actives raise or lower the signal. The method in brief:
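Human primary bronchial epithelial cells, 24 h chemical exposure; IL-1a quantified by ELISA, fitted bidirectionally against DMSO. Cytotoxicity assessed in parallel by SRB total-protein staining at the time of measurement.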

Read-out in test [5]: Monocyte Chemoattractant Protein-1 (MCP1), CCL2 (gene 6347)
The test is described as follows: BSK_3C_MCP1: BioMAP Diversity Plus: 3C Assay for Monocyte Chemoattractant Protein-1 (MCP1) Biomarker Activity (AID 2283017). Particulars: primary human endothelial cells (HUVEC); actives raise or lower the signal. The method in brief: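 ELISA read-out of MCP-1 from human umbilical vein endothelial cell cultures harvested 24 h post-dosing. Gain or loss of signal was fitted relative to DMSO.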

Read-out in test [6]: Monocyte Chemoattractant Protein-1 (MCP1), CCL2 (gene 6347)
Description: BSK_4H_MCP1: BioMAP Diversity Plus: 4H Assay for Monocyte Chemoattractant Protein-1 (MCP1) Biomarker Activity (AID 2283018). Particulars: primary human endothelial cells (HUVEC); actives raise or lower the signal. An outline of the steps: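 Human umbilical vein endothelial cells (4H system) exposed to chemicals for 24 h in 96-well format. MCP-1 measured by ELISA; bidirectional fitting against DMSO, with SRB total-protein staining in parallel cultures for cytotoxicity.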

Read-out in test [7]: Human Leukocyte Antigen - DR isotype (HLADR), HLA-DRA (gene 3122)
Description: BSK_3C_HLADR: BioMAP Diversity Plus: 3C Assay for Human Leukocyte Antigen - DR isotype (HLADR) Biomarker Activity (AID 2283019). Particulars: primary human endothelial cells (HUVEC); actives raise or lower the signal. An outline of the steps: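 ELISA readout of surface HLA-DR on human umbilical vein endothelium, taken 24 h after chemical treatment. Gain- and loss-of-signal were both fitted relative to DMSO.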

Read-out in test [8]: Interleukin-8 (IL8), CXCL8 (gene 3576)
The test is described as follows: BSK_3C_IL8: BioMAP Diversity Plus: 3C Assay for Interleukin-8 (IL8) Biomarker Activity (AID 2283020). Particulars: primary human endothelial cells (HUVEC); actives raise or lower the signal. An outline of the steps:
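Primary human umbilical vein endothelial cells were dosed for 24 h. IL-8 was quantified by ELISA and fitted bidirectionally against DMSO. Cytotoxicity was assessed in parallel cultures by SRB staining at 560 nm.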

Read-out in test [9]: Monokine induced gamma interferon (MIG), CXCL9 (gene 4283)
The test is described as follows: BSK_3C_MIG: BioMAP Diversity Plus: 3C Assay for Monokine induced gamma interferon (MIG) Biomarker Activity (AID 2283021).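 On AC50: MIG protein level measured by immunoassay in the treated endothelial cultures.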 Particulars: primary human endothelial cells (HUVEC); actives raise or lower the signal. The method in brief:
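HUVEC primary endothelial cultures dosed with chemical; MIG quantified by ELISA at 24 h. Data fitted bidirectionally against DMSO control, with parallel SRB total-protein staining for cytotoxicity.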

Test [10] can be described thus: BSK_3C_SRB: Viability Assessment in the BioMAP Diversity Plus: 3C Assay (AID 2283023).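 Further: fitted both ways against DMSO so a hit may be signal rise or drop.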 Particulars: primary human endothelial cells (HUVEC). The method in brief:
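Absorbance at 560 nm of sulforhodamine B-stained (0.1%) total protein served as a cytotoxicity readout in human umbilical vein endothelial cells, 24 h after chemical treatment. Signal was fitted bidirectionally relative to DMSO.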

Read-out in test [11]: Matrix Metallopeptidase 1 (MMP1), MMP1 (gene 4312)
Description: BSK_BE3C_MMP1: BioMAP Diversity Plus: BE3C Assay for Matrix Metallopeptidase 1 (MMP1) Biomarker Activity (AID 2283024). Particulars: primary human bronchial epithelial cells; actives raise or lower the signal. The method in brief: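 Human primary bronchial epithelial cells (BE3C system) dosed for 24 h; MMP-1 quantified by ELISA. Bidirectional fit against DMSO; cytotoxicity tracked in parallel cultures by SRB total-protein staining.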

Test [12] can be described thus: BSK_3C_Vis: BioMAP Diversity Plus: 3C Assay for Morphology Visualization (AID 2283025).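 Further: light microscopy image of cell morphology used as background control; fitted both ways so gain or loss versus DMSO counts.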 Particulars: primary human endothelial cells (HUVEC). The method in brief: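 Human umbilical vein endothelial cell morphology was inspected by light microscopy 24 h after chemical dosing; scored bidirectionally relative to DMSO.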
Read-out in test [13]: Pselectin, SELP (gene 6403)
The test is described as follows: BSK_4H_Pselectin: BioMAP Diversity Plus: 4H Assay for Pselectin Biomarker Activity (AID 2283026). Particulars: primary human endothelial cells (HUVEC); actives raise or lower the signal. An outline of the steps: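 Primary human umbilical vein endothelial cells were treated 24 h, and cell-surface P-selectin was then quantified by ELISA. Bidirectional fit versus DMSO; cytotoxicity checked in parallel cultures by SRB total-protein staining.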

The nature of test [14]: BSK_4H_SRB: Viability Assessment in the BioMAP Diversity Plus: 4H Assay (AID 2283027).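 Further: cells exposed to compound for 24 h before staining.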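 On AC50: curves fitted both ways versus DMSO so AC50 may be loss or gain.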 Particulars: primary human endothelial cells (HUVEC). An outline of the steps:
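Human umbilical vein endothelial cells were dosed with chemical and, after 24 h, fixed with 10% TCA, stained with 0.1% sulforhodamine B, and read at 560 nm to give total protein as a cytotoxicity measure. Bidirectional fitting relative to DMSO control.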

Test [15] is described as follows: BSK_BE3C_SRB: Viability Assessment in the BioMAP Diversity Plus: BE3C Assay (AID 2283028).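 On AC50: fitted both ways so AC50 may mark signal gain or loss versus DMSO.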 Particulars: primary human bronchial epithelial cells. An outline of the steps:
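Cells (human bronchial epithelial, primary) are treated with chemicals, and after 24 h the parallel cultures are fixed in 10% TCA. These are then stained with 0.1% SRB and read at 560 nm. Gain or loss of signal is fitted relative to DMSO.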

Read-out in test [16]: Thrombomodulin, THBD (gene 7056)
Description: BSK_3C_Thrombomodulin: BioMAP Diversity Plus: 3C Assay for Thrombomodulin Biomarker Activity (AID 2283029). Particulars: primary human endothelial cells (HUVEC); actives raise or lower the signal. The method in brief:
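Human umbilical vein endothelial cells were exposed to chemicals for 24 h; cell-surface thrombomodulin quantified by ELISA, with bidirectional fitting against DMSO baseline.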

Read-out in test [17]: Urokinase-type plasminogen activator receptor (uPAR), PLAUR (gene 5329)
The test is described as follows: BSK_4H_uPAR: BioMAP Diversity Plus: 4H Assay for Urokinase-type plasminogen activator receptor (uPAR) Biomarker Activity (AID 2283030). Particulars: primary human endothelial cells (HUVEC); actives raise or lower the signal. An outline of the steps: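 Cell-surface uPAR ELISA signal, measured 24 h after dosing human umbilical vein endothelial cells, was analyzed with bidirectional fitting relative to DMSO. Parallel SRB staining of total protein tracked overt cytotoxicity.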

Read-out in test [18]: Vascular endothelial growth factor receptor 2 (Homo sapiens) (UniProt P35968)
Description: BSK_4H_VEGFRII: BioMAP Diversity Plus: 4H Assay for Vascular endothelial growth factor receptor 2 (VEGFR2) Biomarker Activity (AID 2283031).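 On AC50: cell-surface VEGFR2 protein level quantified by ELISA.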 Particulars: primary human endothelial cells (HUVEC); actives raise or lower the signal. The method in brief: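 ELISA read-out of VEGFRII in primary human umbilical vein endothelium, taken 24 h after chemical treatment. Responses are expressed relative to DMSO, with bidirectional fitting.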

The target in test [19] is human Thyroid Receptor alpha (THRa1), THRA (gene 7067) (UniProt P10827). The test is described as follows: ATG_THRa1_TRANS: Attagene TRANS-FACTORIAL HepG2 Assay for human Thyroid Receptor alpha (THRa1) (AID 2283014; active means hit-call score of the fitted dose curve at least 0.9, where 1 is the maximum). The method in brief: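 Reporter transcript induction, read by capillary electrophoresis of 6-FAM-labelled RT-PCR products, reflects activity of a transfected THRa1-Gal4 fusion in HepG2 liver cells. Cells were dosed for 24 h; activity was fitted in the positive direction against DMSO.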

In test [20] the target is human Vitamin D Receptor (VDR), VDR (gene 7421) (UniProt P11473). Description: ATG_VDR_TRANS: Attagene TRANS-FACTORIAL HepG2 Assay for human Vitamin D Receptor (VDR) (AID 2283022; active means hit-call score of the fitted dose curve at least 0.9, where 1 is the maximum). The method in brief:
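Steps: transfect HepG2 with GAL4-UAS-driven reporter constructs; dose compounds 24 h; isolate RNA, reverse-transcribe, PCR-amplify with 6-FAM-labelled primer extension and HpaI digestion; quantify fragments by capillary electrophoresis relative to DMSO.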

Chain of Retinoic acid receptor RXR-alpha (Homo sapiens) (P19793 whole entry, looked up, the tested form may be a part): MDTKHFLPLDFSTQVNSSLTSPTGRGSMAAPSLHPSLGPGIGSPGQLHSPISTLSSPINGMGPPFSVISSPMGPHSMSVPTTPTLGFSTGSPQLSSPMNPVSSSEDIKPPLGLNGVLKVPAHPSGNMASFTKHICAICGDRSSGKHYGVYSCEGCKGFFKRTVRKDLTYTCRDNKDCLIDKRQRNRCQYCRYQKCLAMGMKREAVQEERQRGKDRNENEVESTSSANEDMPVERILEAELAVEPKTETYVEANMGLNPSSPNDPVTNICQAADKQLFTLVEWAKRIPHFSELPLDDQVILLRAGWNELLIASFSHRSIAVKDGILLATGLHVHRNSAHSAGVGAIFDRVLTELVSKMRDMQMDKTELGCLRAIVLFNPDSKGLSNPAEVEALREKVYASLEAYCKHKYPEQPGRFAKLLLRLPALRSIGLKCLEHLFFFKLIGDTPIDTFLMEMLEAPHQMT
Chain of human Retinoid X Receptor beta (RXRb), RXRB (gene 6257) (P28702 whole entry, looked up, the tested form may be a part): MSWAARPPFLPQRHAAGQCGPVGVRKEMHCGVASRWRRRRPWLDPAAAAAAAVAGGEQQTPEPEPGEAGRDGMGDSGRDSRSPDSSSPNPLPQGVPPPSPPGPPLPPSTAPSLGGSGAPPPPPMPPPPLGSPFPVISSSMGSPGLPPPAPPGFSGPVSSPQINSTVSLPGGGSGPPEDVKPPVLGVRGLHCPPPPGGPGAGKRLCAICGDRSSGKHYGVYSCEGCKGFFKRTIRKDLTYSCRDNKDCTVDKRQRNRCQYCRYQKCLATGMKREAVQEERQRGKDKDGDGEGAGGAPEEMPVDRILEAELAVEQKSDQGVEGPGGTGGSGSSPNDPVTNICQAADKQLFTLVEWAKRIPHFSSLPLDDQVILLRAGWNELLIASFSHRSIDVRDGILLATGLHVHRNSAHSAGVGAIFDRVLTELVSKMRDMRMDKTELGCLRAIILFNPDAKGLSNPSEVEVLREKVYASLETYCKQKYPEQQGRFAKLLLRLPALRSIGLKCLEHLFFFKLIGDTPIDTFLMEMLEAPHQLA
Chain of E-selectin (Homo sapiens) (P16581 whole entry, looked up): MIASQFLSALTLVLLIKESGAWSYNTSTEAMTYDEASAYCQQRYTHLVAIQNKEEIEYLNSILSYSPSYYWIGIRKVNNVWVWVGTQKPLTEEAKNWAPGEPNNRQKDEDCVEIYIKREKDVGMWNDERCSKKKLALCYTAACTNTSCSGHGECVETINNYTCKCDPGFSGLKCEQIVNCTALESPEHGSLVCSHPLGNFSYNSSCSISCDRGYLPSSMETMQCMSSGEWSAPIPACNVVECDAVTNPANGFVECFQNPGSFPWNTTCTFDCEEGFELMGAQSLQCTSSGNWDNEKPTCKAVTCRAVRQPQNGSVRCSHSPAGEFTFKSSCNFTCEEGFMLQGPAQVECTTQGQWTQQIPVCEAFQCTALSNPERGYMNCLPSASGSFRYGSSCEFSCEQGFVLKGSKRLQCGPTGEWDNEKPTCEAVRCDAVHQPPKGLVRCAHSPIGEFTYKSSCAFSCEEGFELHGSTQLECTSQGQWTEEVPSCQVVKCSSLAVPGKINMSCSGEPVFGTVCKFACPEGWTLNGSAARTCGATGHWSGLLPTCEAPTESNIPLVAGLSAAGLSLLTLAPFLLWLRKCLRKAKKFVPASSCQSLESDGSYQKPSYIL
Chain of human Vitamin D Receptor (VDR), VDR (gene 7421) (P11473 whole entry, looked up, the tested form may be a part): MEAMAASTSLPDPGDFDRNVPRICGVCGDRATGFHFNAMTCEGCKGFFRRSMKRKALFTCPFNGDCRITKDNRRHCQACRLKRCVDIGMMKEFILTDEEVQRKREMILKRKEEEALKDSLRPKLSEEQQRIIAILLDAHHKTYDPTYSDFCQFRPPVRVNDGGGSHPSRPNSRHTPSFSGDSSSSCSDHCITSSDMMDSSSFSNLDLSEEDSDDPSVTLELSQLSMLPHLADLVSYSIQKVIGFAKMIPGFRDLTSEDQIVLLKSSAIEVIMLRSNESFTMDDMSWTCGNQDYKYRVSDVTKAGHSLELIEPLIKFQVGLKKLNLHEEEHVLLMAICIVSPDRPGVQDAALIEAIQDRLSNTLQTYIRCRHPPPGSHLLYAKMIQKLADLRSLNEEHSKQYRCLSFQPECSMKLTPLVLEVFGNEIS
Chain of human Thyroid Receptor alpha (THRa1), THRA (gene 7067) (P10827 whole entry, looked up, the tested form may be a part): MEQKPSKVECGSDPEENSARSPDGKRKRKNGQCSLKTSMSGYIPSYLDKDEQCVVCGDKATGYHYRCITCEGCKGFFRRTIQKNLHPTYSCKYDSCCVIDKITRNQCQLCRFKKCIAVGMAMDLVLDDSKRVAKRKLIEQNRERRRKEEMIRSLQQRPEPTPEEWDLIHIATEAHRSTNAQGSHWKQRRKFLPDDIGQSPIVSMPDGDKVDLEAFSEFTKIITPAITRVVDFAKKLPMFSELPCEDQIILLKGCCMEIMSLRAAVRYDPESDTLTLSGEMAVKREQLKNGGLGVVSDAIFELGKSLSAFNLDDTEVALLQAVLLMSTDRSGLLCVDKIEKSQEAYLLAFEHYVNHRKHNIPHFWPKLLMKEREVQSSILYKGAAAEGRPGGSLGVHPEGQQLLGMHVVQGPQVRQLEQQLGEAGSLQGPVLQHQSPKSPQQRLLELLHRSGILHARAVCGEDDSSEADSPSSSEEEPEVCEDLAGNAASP

On to `Clc1cc(Cl)c(-c2c(Cl)c(Cl)cc(Cl)c2Cl)cc1Cl`, for which the call in [1], in [2], in [9], in test [11], in test [15] and in [16] was inactive. Besides, the AC50 is 13.8 µM (active) in [3]; 1.98 µM (active) in test [4]; 16 µM (active) in test [5]; 8.9 µM (active) in test [6]; 15.2 µM (active) in [7]; 1.98 µM (active) in test [8]. Also, the AC50 was 15.8 µM (active) in [10]; 19.9 µM (active) in test [12]; 10 µM (active) in test [13]; 18.8 µM (active) in test [14]; 17.4 µM (active) in [17]; 10 µM (active) in [18].
With `CCCCCCC(CO)CCCC` (stereo unspecified), the call in [1], in test [3], in test [4], in test [5], in test [6] and in test [7] was inactive. Also, the result in test [8], in test [9], in [10], in test [11], in test [13] and in test [14] was inactive. Further, the outcome in [15], in test [16], in [17] and in test [18] was inactive. In test [2], the AC50 is 54.8 µM (active).
On to `CC(=O)C1(C)CC2=C(CCCC2(C)C)CC1C` (stereo unspecified), for which the compound was classed as inactive in [1] and in test [16]. Further, the AC50 in test [2] was 36.1 µM (active); in test [4], 20 µM (active); in test [5] it was 11 µM (active); in test [6], 10.4 µM (active); in [7] it was 10.4 µM (active); in [8] it was 5.52 µM (active). In addition, the AC50 in test [9] is 20 µM (active); in test [10], 8.86 µM (active); in test [11], 27.5 µM (active); in [12], 8.8 µM (active); in test [13], 5.95 µM (active); in test [14], 6.99 µM (active). Also, the AC50 in test [15] is 27.1 µM (active); in test [17] it was 5.19 µM (active); in test [18] it was 5.33 µM (active).
On to `O=C(O)c1cc(C(=O)O)cc([N+](=O)[O-])c1`, for which the result in test [1], in [2], in test [19] and in [20] was inactive.
